From PubChem
Mdm2-MdmX inh = inhibitors of human Mdm2/MdmX interaction | O15151+Q00987 | SaOS-2 split-luciferase Mdm2/MdmX complementation, luminescence | inhibition, % at 8 µM | 330,000 compounds, 3% hits;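 active means inhibition of at least 50% at 8 µM in the primary screen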
Target sequence (O15151 whole entry, looked up): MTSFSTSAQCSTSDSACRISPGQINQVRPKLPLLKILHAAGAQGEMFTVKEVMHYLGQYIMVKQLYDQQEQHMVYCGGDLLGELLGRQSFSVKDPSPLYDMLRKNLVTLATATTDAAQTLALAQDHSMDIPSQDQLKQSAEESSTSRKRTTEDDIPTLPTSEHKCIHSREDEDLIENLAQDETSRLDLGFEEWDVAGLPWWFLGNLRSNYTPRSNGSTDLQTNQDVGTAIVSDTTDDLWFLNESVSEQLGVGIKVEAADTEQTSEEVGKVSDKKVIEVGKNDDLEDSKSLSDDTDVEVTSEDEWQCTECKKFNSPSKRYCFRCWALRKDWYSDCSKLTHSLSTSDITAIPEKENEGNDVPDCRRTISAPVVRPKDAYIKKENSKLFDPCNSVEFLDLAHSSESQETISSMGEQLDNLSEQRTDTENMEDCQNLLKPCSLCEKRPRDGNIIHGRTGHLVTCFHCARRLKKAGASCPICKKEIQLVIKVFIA
Target sequence (Q00987 whole entry, looked up): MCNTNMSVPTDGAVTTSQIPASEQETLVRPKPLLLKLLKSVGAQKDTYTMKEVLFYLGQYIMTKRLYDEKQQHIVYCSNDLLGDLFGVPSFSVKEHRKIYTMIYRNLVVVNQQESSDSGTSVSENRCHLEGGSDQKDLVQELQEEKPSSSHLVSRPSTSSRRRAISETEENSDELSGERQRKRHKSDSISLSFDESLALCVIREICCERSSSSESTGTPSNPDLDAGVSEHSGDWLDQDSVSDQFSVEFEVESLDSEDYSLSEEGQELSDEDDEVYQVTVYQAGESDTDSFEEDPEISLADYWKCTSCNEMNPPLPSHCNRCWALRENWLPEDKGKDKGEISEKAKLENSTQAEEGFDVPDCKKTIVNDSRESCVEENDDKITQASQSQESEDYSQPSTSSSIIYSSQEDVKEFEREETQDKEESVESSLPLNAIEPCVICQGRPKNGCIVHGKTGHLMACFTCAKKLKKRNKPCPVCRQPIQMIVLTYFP
Peg3 prom inh-1 = Peg3 promoter activity inhibition; HeLa PEG-Prom luciferase reporter, luminescence, overnight; inhibition, % at 20 µM; 360,000 compounds, 1.7% hits; AID 588405;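 active means inhibition of at least 50% at 20 µM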
HIF-2a block = blocks HIF-2a reporter activity; 786-0 RCC cells HIF-2a reporter, luciferase luminescence, overnight; AID 624352; inhibition, % at 18.8 µM; 360,000 compounds, 0.72% hits;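 active means inhibition of the luminescence signal of 40% or more relative to plate controls, in a single-dose primary screen at 18.75 µM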
ABHD5-PLIN5 inh = blocks binding of human ABHD5 to perilipin-5; Q00G26+Q8WTS1; Split G. princeps luciferase complementation, luminescence, 4 h; AID 602281; 360,000 compounds, 0.78% hits; inhibition, % at 4 µM;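 active means inhibition above the mean inhibition across every tested compound plus 3 SD, cut at about 22% in these data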;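 further: 0% = DMSO only wells and the 100% control is not disclosed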
KKLEB tox = counter-screen for CF NF-kB inhibitors: cytotoxicity. activity change (cytotoxicity), % at 5 µM. 360,000 compounds, 0.36% hits. KKLEB CF airway cells viability, ATPlite luminescence, overnight; stronger effect = lower value; cells stimulated with P. aeruginosa culture filtrate;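 active means corrected activity change at or below -50% at 5 µM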
CF NFkB block = blocks PAF-induced NF-kB reporter in cystic fibrosis cells | KKLEB NF-kB-GFP reporter, GFP fluorescence overnight | inhibition, % at 5 µM | 360,000 compounds, 0.86% hits | AID 588850;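 active means at least 50% inhibition at 5 µM, scaled per plate between neutral and stimulator controls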;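 further: PAF is a Pseudomonas aeruginosa culture filtrate used as stimulus; plate controls were PAF-stimulated DMSO wells for no effect and unstimulated DMSO wells for full effect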
Mdm2 MdmX conf = confirmation of human Mdm2/MdmX interaction inhibitors | shares compounds with Mdm2-MdmX inh | Mdm2-MdmX binding, luminescent assay | inhibition, % at 8 µM | 10,000 compounds, 55% hits
Full FLuc ctr = full-length luciferase inhibition in Mdm2/MdmX counter-screen. shares compounds with Mdm2-MdmX inh. SaOS-2 full-length luciferase counterscreen, luminescence. inhibition, % at 8 µM. 6,200 compounds, 77% hits. AID 504607;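 active means mean inhibition at 8 µM reaching about 37%, which flags the compound as non-specific, limit read from the data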;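 further: p53-null SaOS-2 cells with luciferase driven by a doxycycline-inducible promoter; compound on cells about two nights before reading with doxycycline added after day one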
Peg3 prom inh-2 = Peg3 promoter inhibition confirmation; 1,300 compounds, 84% hits; inhibition, % at 20 µM; shares compounds with Peg3 prom inh-1; HeLa PEG-Prom luciferase reporter, luminescence, overnight;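 active means at 20 µM dose, 40% or more inhibition averaged across four replicates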
CF NFkB conf = confirmation of cystic fibrosis induced NF-kB inhibitors; shares compounds with CF NFkB block; KKLEB CF airway cells, PAF-induced NF-kB-GFP fluorescence, overnight; inhibition, % at 5 µM; 1,300 compounds, 64% hits; AID 602472;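 further: stimulus PAF is a Pseudomonas aeruginosa filtrate and not platelet activating factor; plate controls were DMSO wells with stimulus for no effect and unstimulated DMSO wells for full effect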
ABHD5-PLIN5 conf = confirmation of human ABHD5-PLIN5 interaction inhibitors. shares compounds with ABHD5-PLIN5 inh. biochemical ABHD5-PLIN5 interaction, luminescence. inhibition, % at 4 µM. 2,200 compounds, 67% hits; in the data active means inhibition above about 23%;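 further: 0% = DMSO vehicle wells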
HNF4 split-luc = HNF4 split-luciferase signal hit, counter-screen | shares compounds with ABHD5-PLIN5 inh | inhibition, % at 4 µM | 2,200 compounds, 77% hits | HNF4 dimerization, luminescence, biochemical;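 active means mean inhibition across replicate wells exceeding the computed hit threshold, cut at about 13% in these data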;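 further: light from luciferase halves that rejoin when HNF4 fusion proteins dimerize; 0% = DMSO only wells and the 100% control is not given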
The depositor's hits bear a star; · = not tested or not shown; ! = not confirmed by another sample. An excerpt weighted towards active compounds, which were near 4.6% of everything screened. Unless noted, no stated cut-off is given here; in the data, active means inhibition above about 40%; inactive means the rest.

SMILES	Mdm2-MdmX inh	Peg3 prom inh-1	HIF-2a block	ABHD5-PLIN5 inh	KKLEB tox	CF NFkB block	Mdm2 MdmX conf	Full FLuc ctr	CF NFkB conf	ABHD5-PLIN5 conf	HNF4 split-luc	others
CCOc1cccc(N(C(=O)CNC(=O)c2ccco2)C(C(=O)NCC2CCCO2)c2ccccc2)c1 (stereo not drawn)	-15	2	10	4	4	-7	·	·	·	·	·
C=CCNC(=S)Nc1sc2c(c1C(=O)OCC)CC(C(C)C)OC2 (stereo not drawn)	-3	5	-10	-3	-19	-10	·	·	·	·	·
Cc1ccc(CNC(=O)CS(=O)Cc2nc(-c3ccccc3F)oc2C)cc1 (stereo not drawn)	-5	4	2	-1	13	-10	·	·	·	·	·
CCOC(=O)N1CCN(CC(O)COc2ccccc2C(C)C)CC1 (stereo not drawn)	24	11	13	-4	-10	16	·	·	·	·	·
CC1CCc2cc(F)ccc2N1C(=O)CSc1nnc2c(n1)[nH]c1ccc(F)cc12 (stereo not drawn)	84*	100*	3	6	-36	28	24	·	·	·	·	Peg3 prom inh-2=23
O=C1C(Cl)=C(NC(=O)c2ccccc2)C(=O)C(Cl)=C1NC(=O)c1ccccc1	87*	103*	72*	71*	7	52*	42*	14	·	103*	110*
CCN1C(=O)C(=O)c2cc(C)ccc21	21	11	16	0	-4	-3	·	·	·	·	·
O=C(C[C@H]1C[C@H](C(=O)N2CCOCC2)[C@@]2(CCC3CCCC3)c3[nH]c4cc(-c5ccco5)ccc4c3CCN2C1=O)NCCc1ccccn1	81*	18	-6	23*	-8	18	0	·	·	11	17*
COc1ccccc1CCNC(=O)C(=O)c1cn(CC(=O)N2CCOCC2)c2ccccc12	-5	-153	-93	3	-2	10	·	·	·	·	·
FC(F)(F)c1cccc(NC(=S)N(CCCN2CCCC2)Cc2cccn2Cc2ccc(Cl)cc2)c1	96*	106*	-21	42*	-17	36	54*	30	·	12	-12
Cc1ccc(C(=O)Nc2ccc(S(=O)(=O)N3CCCC3)cc2)o1	9	5	-1	1	5	7	·	·	·	·	·
CCOc1cc(/C=C2\CCC/C(=C\c3cc(Cl)c(O)c(OCC)c3)C2=O)cc(Cl)c1O	100*	81*	89*	55*	-50*	52*	94*	21	·	68*	48*
COc1ccc(NC(=O)N(C)[C@H]2C[C@H]3c4[nH]c5ccc(-c6cccc(C)c6)cc5c4CCN3C[C@H]2[C@H](C)O)cc1	·	92*	-14	14	-28	44	·	·	·	·	·	Peg3 prom inh-2=53*
COc1ccc(-c2csc3ncnc(NCCN4CCOCC4)c23)cc1	61*	30	33	1	-17	56*	65*	36*	82*	·	·
Cc1ccc(NC(=O)COc2ccccc2C(=O)NCc2ccccc2)cc1	8	22	2	2	-4	-15	·	·	·	·	·
O=C(/C=C/c1cccs1)c1cc(Br)ccc1OC(=O)N1CCOCC1	53*	44	38	25*	-17	8	17	·	·	57*	40*
COc1cccc(NC(=O)CN2CCc3ccccc3C2)c1	-52	-38	-66	2	10	0	·	·	·	·	·
CCCCCCc1cc2cc(C(=O)Nc3ccccc3OC)c(=O)oc2cc1O	95*	3	9	-4	-42	54*	9	·	55*	·	·
Cc1ccc(-c2nc(N)c3c(-c4ccc(C)cc4)nn(C(C)(C)C)c3n2)cc1	9	1	2	7	1	3	·	·	·	·	·
COc1ccc(/C=C2\CCC/C(=C\C=N\N(C)C)C2=O)cc1	95*	-95	-132	36*	15	-35	51*	29	·	36*	72*
O=Cc1ccc(OC(=O)CCCCC(=O)Oc2ccc(C=O)cc2)cc1	11	21	5	3	9	-31	·	·	·	·	·
CCC(C)Oc1cc(-c2ccnc(Nc3cccc(Cl)c3)n2)ccn1 (stereo not drawn)	95*	100*	11	-4	-42	99*	73*	25	105*	·	·	Peg3 prom inh-2=92*
CCOC(=O)c1[nH]c(C)c(C(=O)N2CCc3ccccc32)c1C	63*	-35	12	-3	-36	54*	57*	82*	57*	·	·
CCOC(=O)C1=C[C@@H](C(C)(C)C)N(S(=O)(=O)c2ccc(C)cc2)[C@H]1c1cccc2ccccc12	·	11	8	-3	8	4	·	·	·	·	·
CN(C)C1=NC[C@H](Cc2ccccc2)N1CCCC1CCCCC1	43	37	-15	9	-12	0	·	·	·	·	·
SMILES	Mdm2-MdmX inh	Peg3 prom inh-1	HIF-2a block	ABHD5-PLIN5 inh	KKLEB tox	CF NFkB block	Mdm2 MdmX conf	Full FLuc ctr	CF NFkB conf	ABHD5-PLIN5 conf	HNF4 split-luc	others
CC1=NOC(=O)/C1=C\c1ccc(-c2cc(Cl)ccc2Cl)o1	100*	101*	-2	39*	-28	66*	16	·	·	85*	86*
Cc1[nH]nc2nc(SCC(=O)NCCC3=CCCCC3)n(-c3ccc(Br)cc3)c(=N)c12	91*	47	-12	-11	-34	63*	47*	31	60*	·	·
COc1ccc([C@H]2CC(=O)C[C@@H](CCn3cc(Cc4ccccc4)nn3)O2)cc1	·	·	12	-1	·	·	·	·	·	·	·
OC(CNCC1CCCO1)Cn1c2ccc(Cl)cc2c2cc(Cl)ccc21 (stereo not drawn)	96*	106*	18	35*	-30	25	44*	20	·	13	8
CCCCCCCCCCOC(=O)Cn1c(COc2ccccc2C)[n+](C)c2ccccc21	89*	107*	2	24*	-42	60*	69*	17	·	9	9
COc1ccc(C(=O)NC2CC(C)(C)NC(C)(C)C2)cc1S(=O)(=O)N1CCOCC1	·	12	11	0	14	-18	·	·	·	·	·
